Measured values published in PubChem BioAssay AID602233 (National Center for Advancing Translational Sciences (NCATS), 2012).
About 170 (0.045%) of roughly 380,000 compounds were called active. The call rests on the fitted dose curve; in most records, active means well fitted inhibition curve with a large enough effect; inconclusive means small, poorly fitted or top-dose-only effect; inactive means no such curve, though single readings can be large or run the other way. This excerpt belongs to a sample that is enriched for actives.

Target: Phosphoglycerate kinase, glycosomal (Trypanosoma brucei brucei) (UniProt P07378)
Experiment: qHTS Assay to Find Inhibitors of Phosphoglycerate Kinase; further: nearly all actives have a fitted effect of over 60% in size
Details: PGK/GAPDH coupled, Kinase-Glo luminescence, 60 min; series mostly up to 57.5 µM
From the text: Several species of the Trypanosomatidae family of parasitic protozoans cause a spectrum of diseases throughout the tropical and subtropical world. Sleeping sickness, caused by two subspecies of Trypanosoma brucei, is endemic to areas of sub-Saharan Africa, while Chagas disease, a manifestation of Trypanosoma cruzi infection, is prevalent throughout Central and South America. In addition, many species of Leishmania are responsible for a range of cutaneous and visceral diseases, causing ulcers, destructive lesions and kalaazar, a lethal infection of the viscera. Collectively, these organisms infect 30 million people worldwide (~500 million live in endemic areas), and account for ~130,000 deaths annually. Given their debilitating and prevalent nature, trypanosomatid parasites impose a heavy medical, economic and social burden on entire populations, primarily in the developing world. The problem is further exacerbated by the fact that existing treatments have progressed little in the past 50 years, and current drugs show high toxicity and poor efficacy. […] Blood-stream stages of T. brucei are entirely dependent on glycolysis as a source of ATP, and the tricarboxylic acid cycle and oxidative phosphorylation are both repressed. Glycolysis in axenically cultured T. cruzi, representing the intracellular pathogenic stage, is also essential for these parasites. […] Previous studies have shown that the glycolytic enzyme, phosphoglycerate kinase (PGK), is a viable target for drugs to kill these parasites. […] NIH Molecular Libraries Probe Production Network [MLPCN] NIH Chemical Genomics Center [NCGC] MLPCN Grant: R03 MH093212 PI Name: Malcolm Walkinshaw, University of Edinburgh
3ul of substrate/PGK buffer (columns 1,2,5-48) are dispensed into Greiner white solid bottom 1536-well assay plates; columns 3-4 receive only TEA buffer as 0x PGK controls. Compounds are then transferred via Kalypsys pin tool equipped with 1536-pin array (10nl slotted pins, V&P Scientific, San Diego, CA). Following addition of compound, 1ul of GAPDH (100nM final concentration, all columns) is added to initiate the reaction (this upstream coupling enzyme is necessary for in-well production of PGK substrate, 1,3-bisphosphoglycerate (1,3-BPG), which is unstable and not commercially available). The plates are then incubated at room temperature for 60 minutes. Kinase-Glo Plus reagent is added (2ul) and plates incubated for 10 minutes, before being transferred to a ViewLux high-throughput CCD imager (PerkinElmer) wherein single end-point measurements of luminescence are acquired using a clear filter. All reagents are diluted in an assay buffer consisting of 100mM TEA (pH 7.6), 5mM MgCl2 and 0.01% Tween-20.

Phosphoglycerate kinase, glycosomal (Trypanosoma brucei brucei), sequence (P07378 whole entry, looked up): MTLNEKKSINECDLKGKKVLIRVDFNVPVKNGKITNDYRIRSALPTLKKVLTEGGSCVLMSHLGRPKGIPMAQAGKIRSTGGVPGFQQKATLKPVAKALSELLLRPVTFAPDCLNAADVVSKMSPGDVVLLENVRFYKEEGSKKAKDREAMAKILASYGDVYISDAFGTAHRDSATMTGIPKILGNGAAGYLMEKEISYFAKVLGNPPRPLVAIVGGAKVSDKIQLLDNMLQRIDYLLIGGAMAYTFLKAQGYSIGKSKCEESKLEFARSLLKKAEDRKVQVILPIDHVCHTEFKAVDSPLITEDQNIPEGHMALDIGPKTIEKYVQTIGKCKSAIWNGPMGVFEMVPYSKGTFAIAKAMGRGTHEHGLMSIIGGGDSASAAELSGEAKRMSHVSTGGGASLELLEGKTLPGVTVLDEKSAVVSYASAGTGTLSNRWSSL

Potency, inactive:
O=C(CSc1n[nH]c(-c2ccccc2)n1)N1CCCCC1
COc1ccc(Cn2c(=O)c3oc4ccccc4c3n(CC(=O)Nc3ccc(F)cc3F)c2=O)cc1
Cc1cccc(C(=O)NCCc2nc3ccccc3n2Cc2ccccc2Cl)c1
Cc1ccccc1CNC(=O)c1ccc(NC(=O)N2CCCCc3ccccc32)cc1
CCOc1ccccc1NC(=O)Cn1c(=O)n(Cc2ccco2)c(=O)c2sc3ccccc3c21
CCCCc1nn2c(=O)cc(COC(=O)c3ccc(NC(=O)c4ccccc4C)cc3)nc2s1
Cc1ccc(-c2onc(C)c2C)cc1S(=O)(=O)Nc1ccccn1
COc1ccc(CNC(=O)COCc2cc(-c3cccs3)on2)cc1OC
CC(C)(C)c1ccc(OCC(=O)N2CCC(c3nc4ccccc4s3)CC2)cc1
Cc1ccc(NC(=O)Cn2cnc3nc4c(cc3c2=O)CCCC4)cc1Cl
CCc1cccc(-n2nnc(-c3nsc(NC(=O)c4ccc(C)cc4)n3)c2C)c1
COc1cc(C(=O)NCC(c2ccc(Cl)cc2)N2CCOCC2)cc(OC)c1OC (configuration not stated)
Cn1c(=O)c2c(SCC(=O)N3CCc4ccccc43)nc(-c3ccc(Cl)cc3)nc2n(C)c1=O
COc1ccccc1CNC(=O)c1ccccc1NC(=O)c1nsc2ccccc12
COc1ccc(-c2cn3c(n2)sc2cc(C(=O)Nc4ccc(F)cc4)ccc23)cc1
CCCSc1nc2sc3c(c2c(=O)n1-c1cccc(Br)c1)CC(C)(C)OC3
CCc1ccc(CNC(=O)c2cc3cc4ccc(OC)cc4nc3o2)cc1
CCCCOc1ccc(CNC(=O)c2ccc3c(c2)N(C)C(=O)C2CCCCN32)cc1 (configuration not stated)
CC1=C(C(=O)OCC(C)C)C(c2ccc(OCc3ccccc3)cc2)N2C(=O)CCSC2=N1 (configuration not stated)
O=C(Cn1c(-c2cccs2)cc2ccccc21)NCCc1ccc(Cl)cc1
Cc1ccc(Cl)cc1NC(=O)CCS(=O)(=O)c1ccc(Br)s1
Cc1ccc(NC(=O)c2oc3ccc(S(=O)(=O)N4CCCCC4)cc3c2C)cc1Cl
CCCN(CCC)C(=O)C(Cc1ccccc1)NS(=O)(=O)c1ccc2c(c1)c(=O)n(C)c(=O)n2C (configuration not stated)
O=C(/C=C/c1cn(CC(O)CN2CCc3ccccc32)c2ccccc12)c1ccc(Br)cc1 (configuration not stated)
Cc1ccc(N(CC(=O)NCC(C)c2ccccc2)S(=O)(=O)N(C)C)cc1 (configuration not stated)
CSc1ccc(CCNC(=O)c2cc(C)nc3c2c(C)nn3-c2cccc(F)c2)cc1
Cc1ccc(Nc2ccc3cc(S(=O)(=O)N4CCCCC4)ccc3n2)cc1F
CC(C)Oc1ccc(CNC(=O)C2CCN(c3nc4ccccc4n(C)c3=O)CC2)cc1
O=C(COc1ccc(Cl)cc1)N(Cc1ccco1)Cc1ccco1
CCc1ccc(NC(=O)CN2CCSc3ccc(S(=O)(=O)N4CCCC4)cc32)cc1
CC(=O)N1CCCc2cc(S(=O)(=O)N3CCC(C(=O)NCc4ccc(F)cc4)CC3)ccc21
O=C(Nc1ccc(F)cc1F)c1cnn(-c2ccc(F)cc2)c1-n1cccc1
Cc1ccc2nc(-c3ccc(O)cc3)c(Nc3ccc4c(c3)OCO4)n2c1
COc1ccccc1-c1noc(CSc2nnc(-c3ccccc3)n2-c2ccc(C)c(C)c2)n1
NS(=O)(=O)c1ccc(NC(=O)C(=O)Nc2ccc3nc4n(c(=O)c3c2)CCCCC4)cc1
Cc1ccc(-c2nc(Cn3c(=O)cc(-c4ccccc4)c4c(C)nn(C)c43)c(C)o2)cc1
COC(=O)c1c(NC(=O)C(C)Oc2ccc(Cl)c(C)c2)sc(C)c1C (configuration not stated)
COc1ccccc1CNC(=O)CCn1c(=O)c2ccccc2n(CC(=O)Nc2ccc(Br)cc2F)c1=O
O=C(COc1ccc(Cl)cc1)Nc1ccc(-c2nc3cc(Cl)ccc3o2)c(O)c1
CCOc1ccc(NC(=O)Cn2cc(C(=O)c3ccc(C)cc3)c(=O)c3cc4c(cc32)OCCO4)cc1
COc1ccc2c(Sc3ccc(C)cc3)c(C(=O)NC(C)c3ccccc3)[nH]c2c1 (configuration not stated)
CCn1c2ccccc2c2nnc(SCC(=O)O)nc21
O=C(CSc1ncc(CO)n1Cc1ccc(F)cc1)NCc1ccco1
COc1ccc2c(c1)C=C(C(=O)NCc1cc(Br)ccc1OC)CO2
CC(C)Cn1c(-c2ccc(S(=O)(=O)N3CCOCC3)cc2)csc1=Nc1cc(Cl)ccc1Cl
COc1ccc(C2C(=O)N(C3CCCCCC3)CC(=O)N2CCc2ccc(Cl)cc2)cc1OC (configuration not stated)
COc1ccc(SCc2cc(=O)c3ccc(C)c(C)c3[nH]2)cc1
COc1cccc(NC(=O)c2ccc3nc(CCc4ccccc4)oc3c2)c1
Cc1nn2c(=O)cc(COC(=O)c3cccc(NC(=O)COc4ccccc4Cl)c3)nc2s1
O=C(NCc1ccc(Cl)cc1)c1ccc2c(c1)nnn2C1CCCC1
Cc1ccc(C2CCN(C(=O)c3cnn(-c4ccccc4Cl)c3C3CCN(C(=O)OC(C)(C)C)CC3)C2)cc1 (configuration not stated)
O=C(C1CCCN(S(=O)(=O)c2cccc3nonc23)C1)N1CCN(c2ccccc2F)CC1 (configuration not stated)
COc1ccc(-c2c(C)nn3c(N4CCC(C(=O)NCCC(C)C)CC4)cc(C)nc23)cc1OC
COc1ccccc1CNC(=O)c1ccc(NC(=O)N2CC(C)Sc3ccccc32)cc1 (configuration not stated)
Cc1ccc(NC(=O)c2cn3c4c(ccc(Cl)c4c2=O)OC(C)C3)cc1C (configuration not stated)
Cc1ccc(-c2nnc3c4ccccc4c(C)nn23)cc1NC(=O)c1cccc(Br)c1
NC1=NC(c2cc(F)cc(F)c2)n2c(nc3ccccc32)N1 (configuration not stated)
CCOc1ccc(CCNC(=O)c2c(C)oc3ncn(C)c(=O)c23)cc1
CCOC(=O)C1CCCN(CC(=O)Nc2cc(C)c3c(=O)oc4ccccc4c3n2)C1 (configuration not stated)
CCCCNc1ccc(-c2nc(-c3ccncc3)no2)cc1[N+](=O)[O-]
Cc1ccc(Cn2c(=O)n(CCCC(=O)NCc3ccccc3Cl)c(=O)c3ccccc32)cc1
COc1cccc(C(=O)Nc2ccc(-c3cc(C(F)(F)F)nn3-c3ccccc3)cc2)c1
